Source: PubChem BioAssay
Activity calls are given as the source filed them. How the calls were made is not given here.

molecular target: Pantothenate synthetase (Mycobacterium tuberculosis (strain ATCC 25618 / H37Rv)) (UniProt P9WIL5); experiment: Recombinant Mtb pantothenate synthetase (PanC) inhibitors, coupled enzyme, confirmatory (AID 375); conditions: coupled enzyme assay; at 10 µM, active compounds read high;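 further: 0% = full reaction with vehicle and 100% = no enzyme background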
Sequence (P9WIL5 whole entry, looked up): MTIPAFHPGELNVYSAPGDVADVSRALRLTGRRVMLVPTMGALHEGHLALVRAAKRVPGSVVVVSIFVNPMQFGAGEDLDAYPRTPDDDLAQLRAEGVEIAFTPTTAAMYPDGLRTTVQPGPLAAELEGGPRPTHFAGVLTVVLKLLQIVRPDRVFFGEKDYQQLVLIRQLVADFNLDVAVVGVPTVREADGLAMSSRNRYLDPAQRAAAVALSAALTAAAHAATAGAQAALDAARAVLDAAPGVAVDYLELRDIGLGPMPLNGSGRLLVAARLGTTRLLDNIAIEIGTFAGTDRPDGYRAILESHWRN

Row | SMILES | inhibition
1 | CS(=O)(=O)C1=C(O)C(=O)N(c2ccccc2)C1c1ccccc1 (configuration not stated) | 5% (inactive)
2 | Oc1ccc(-c2onc(C(F)(F)F)c2-c2cscn2)c(O)c1 | 2% (inactive)
3 | COC(=O)c1cc(NC(=O)C2CC=CCC2C(=O)O)cc(C(=O)OC)c1 (configuration not stated) | 3% (inactive)
4 | N#Cc1nc(-c2ccco2)oc1NCCc1ccccc1 | 0% (inactive)
5 | CCC(=O)Nc1cc(C(=O)NCC2CCCN2CC)c(OC)cc1N(C)C (configuration not stated) | 0% (inactive)
6 | CCOC(=O)N1CCN(C(=O)COc2ccc(Br)cc2Cl)CC1 | 0% (inactive)
7 | COc1cc(-n2nc(C)c3c2OC(N)=C(C#N)C3c2ccccc2)c(Cl)c(Br)c1O (configuration not stated) | 9% (inactive)
8 | O=C(CN1C(=O)c2ccccc2S1(=O)=O)NCc1ccccn1 | 0% (inactive)
9 | Cc1ccnc(NC(=O)Nc2ccc(F)cc2)c1 | 0% (inactive)
10 | Cn1c(=O)n(Cc2ccccc2)c(=O)c2c1nc(NCC1CCCO1)n2Cc1ccccc1 (configuration not stated) | 0% (inactive)
11 | O=C(COC(=O)CCc1c[nH]c2ccccc12)NC1CCS(=O)(=O)C1 (configuration not stated) | 3% (inactive)
12 | c1ccc(-n2nnnc2OCCOc2nnnn2-c2ccccc2)cc1 | 3% (inactive)
13 | COc1cccc(NC(=O)CN2CCN(c3ccccc3F)CC2)c1 | 4% (inactive)
14 | CN1CCN(C(c2cccc(C(F)(F)F)c2)c2nnnn2C(C)(C)C)CC1 (configuration not stated) | 1% (inactive)
15 | Cn1c2ccccc2c2ncn(CCCN3CCOCC3)c(=O)c21 | 0% (inactive)
16 | CCn1c(=O)c(C(=O)NCc2ccc(OC)cc2)c(O)c2ccccc21 | 3% (inactive)
17 | O=C1NC(c2ccccc2)(C(F)(F)F)SC2=CCCCCN12 (configuration not stated) | 0% (inactive)
